Active and inactive are the calls of the source. Rule for the calls: active = hit-call score of the fitted dose curve at least 0.9, where 1 is the maximum; inactive = score below 0.9.
Assays:
[1] = ATG_ISRE_CIS: Attagene CIS-FACTORIAL HepG2 Assay for human Interferon Regulatory Factor 1 (IRF1) binding to an Interferon-Stimulated Response Element (ISRE) (AID 2282948); conditions: HepG2 ISRE cis-reporter (Attagene), mRNA transcription readout; actives raise or lower the signal
Procedure, shortened: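 Cell-based cis-reporter assay; HepG2; 24 h exposure; reporter mRNA by RT-PCR plus capillary electrophoresis fluorescence; activity in either direction scored relative to DMSO.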

[2] = ATG_M_32_CIS: Attagene CIS-FACTORIAL HepG2 Assay for M32 Transcription Factor (Internal Marker) (AID 2282949); conditions: HepG2 Attagene cis-factorial M32 reporter, mRNA; actives raise or lower the signal;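 note: background control marker of the multiplexed CIS panel rather than a real target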
Procedure, shortened: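 Following 24 h chemical exposure of HepG2 cells transiently expressing cis-promoter reporter constructs, reporter transcript levels were determined by RT-PCR with fluorescent labelling and capillary electrophoresis, then fitted bidirectionally against DMSO.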

[3] = ATG_M_06_CIS: Attagene CIS-FACTORIAL HepG2 Assay for M06 Transcription Factor (Internal Marker) (AID 2282950); conditions: HepG2 Attagene CIS-FACTORIAL M06 internal marker reporter; actives raise or lower the signal
Procedure, shortened: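 Internal background marker within multiplexed cis-reporter HepG2 system. Cells transiently transfected, dosed 24 h; reporter mRNA measured by RT-PCR, HpaI digestion and capillary electrophoresis. Bidirectional fit relative to DMSO.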

[4] = target: Hypoxia-inducible factor 1-alpha (Homo sapiens) (UniProt Q16665); test: ATG_HIF1a_CIS: Attagene CIS-FACTORIAL HepG2 Assay for human Hypoxia Inducible Factor 1 (HIF1A) (AID 2282951); conditions: HepG2 Attagene cis-factorial HIF1a reporter transcription; actives raise or lower the signal
Procedure, shortened: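 Cis-element reporter constructs were transiently transfected into HepG2 cells, which were treated for 24 h; reporter RNA was reverse-transcribed, amplified, labelled and resolved by capillary electrophoresis.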

[5] = target: Hepatocyte nuclear factor 6 (Homo sapiens) (UniProt Q9UBC0); test: ATG_HNF6_CIS: Attagene CIS-FACTORIAL HepG2 Assay for human Hepatocyte Nuclear Factor 6 (HNF6) (AID 2282952); conditions: HepG2 Attagene cis-factorial HNF6 reporter transcription; actives raise or lower the signal
Procedure, shortened: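 HepG2 cells transiently transfected with cis-element-driven multiple reporter transcription units, dosed 24 h; reporter mRNA quantified by RT-PCR, FAM primer extension, HpaI digestion and capillary electrophoresis; bidirectional fit versus DMSO baseline.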

[6] = target: Heat shock factor protein 1 (Homo sapiens) (UniProt Q00613); test: ATG_HSE_CIS: Attagene CIS-FACTORIAL HepG2 Assay for human Heat Shock Transcription Factor 1 (HSE) (AID 2282953); conditions: HepG2 HSE cis-reporter, Attagene RNA transcription; actives raise or lower the signal
Procedure, shortened: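 HepG2 cells transfected with cis-promoter reporter units sensing endogenous transcription factor activity; reporter mRNA quantified 24 h post-dose by RT-PCR and capillary electrophoresis of 6-FAM-labelled products. Bidirectional fitting against DMSO.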

[7] = ATG_MRE_CIS: Attagene CIS-FACTORIAL HepG2 Assay for human Metal Responsive Element (MRE) (AID 2282954); conditions: HepG2 MRE cis-reporter transcription, Attagene multiplex; actives raise or lower the signal
Procedure, shortened: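 Fluorescent reporter fragments separated by capillary electrophoresis give mRNA induction for the MRE unit after 24 h treatment of transfected HepG2 cells. Endogenous transcription-factor activity is read; DMSO serves as negative control and baseline.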

[8] = target: Paired box protein Pax-6 (Homo sapiens) (UniProt P26367); test: ATG_Pax6_CIS: Attagene CIS-FACTORIAL HepG2 Assay for human Paired Box 6 (PAX6) (AID 2282956); conditions: HepG2 CIS-FACTORIAL PAX6 reporter transcription, RNA readout; actives raise or lower the signal
Procedure, shortened: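 Multiplexed cis-reporter HepG2 system; 24 h treatment; reporter mRNA read by RT-PCR/CE fluorescence; bidirectional fit vs DMSO.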

[9] = ATG_PXRE_CIS: Attagene CIS-FACTORIAL HepG2 Assay for human Pregnane X Receptor Element (PXRE) (AID 2282957); conditions: HepG2 Attagene CIS-FACTORIAL PXRE reporter, mRNA; actives raise or lower the signal
Procedure, shortened: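 HepG2 cells transiently transfected with cis-regulated multiple reporter transcription units; endogenous factor activity measured as reporter mRNA 24 h after dosing. RT-PCR, fluorescent primer extension, HpaI digestion, capillary electrophoresis; bidirectional fit versus DMSO baseline.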

[10] = ATG_PPRE_CIS: Attagene CIS-FACTORIAL HepG2 Assay for human Peroxisome Proliferator-activated Response Element (PPRE) (AID 2282958); conditions: HepG2 PPRE cis-element reporter, Attagene transcription factor profiling; actives raise or lower the signal
Procedure, shortened: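 DMSO served as negative control and baseline for bidirectional curve fitting. Signal came from PPRE-regulated reporter mRNA in HepG2 cells, measured 24 h post-dosing by RT-PCR, 6-FAM primer extension and capillary electrophoresis.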

[11] = ATG_Sox_CIS: Attagene CIS-FACTORIAL HepG2 Assay for human SRY-box transcription factor (SOX) (AID 2282960); conditions: HepG2 Attagene cis-factorial SOX reporter, mRNA; actives raise or lower the signal
Procedure, shortened: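 Fluorescence-labelled cDNA fragments from reporter transcripts, sized by CE, give the signal. Cells: HepG2, transiently transfected with cis-regulated reporter units. Exposure 24 h; DMSO negative control; bidirectional curve fitting.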

[12] = target: Transcription factor Sp1 (Homo sapiens) (UniProt P08047); test: ATG_Sp1_CIS: Attagene CIS-FACTORIAL HepG2 Assay for human Specificity Protein 1 (Sp1) (AID 2282961); conditions: HepG2 Sp1 cis-reporter transcription, actives raise or lower the signal
Procedure, shortened: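 Chemicals are dosed onto HepG2 cells transfected with multiple cis-promoter reporter constructs, and after 24 h reporter RNA is reverse-transcribed, PCR-amplified and resolved by capillary electrophoresis for fluorescence quantitation; activity is scored up or down against DMSO.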

[13] = ATG_SREBP_CIS: Attagene CIS-FACTORIAL HepG2 Assay for human Sterol Regulatory Element Binding (SREBP) (AID 2282962); conditions: HepG2 Attagene cis-factorial SREBP reporter, mRNA; actives raise or lower the signal
Procedure, shortened: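 mRNA induction of transfected cis-promoter reporters in HepG2 cells, 24 h post-dose. Detection: RT-PCR with 6-FAM-labelled products, HpaI digest, capillary electrophoresis. DMSO served as negative control and baseline.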

[14] = target: Signal transducer and activator of transcription 3 (Homo sapiens) (UniProt P40763); test: ATG_STAT3_CIS: Attagene CIS-FACTORIAL HepG2 Assay for human Signal Transducer and Activator of Transcription 3 (STAT3) (AID 2282963); conditions: HepG2, Attagene cis-factorial STAT3 reporter transcription; actives raise or lower the signal
Procedure, shortened: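 Values derive from bidirectional fits relative to DMSO of reporter mRNA levels, measured by RT-PCR with capillary electrophoresis, in HepG2 cells carrying transiently transfected cis-regulated reporter units and exposed 24 h.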

[15] = ATG_TCF_b_cat_CIS: Attagene CIS-FACTORIAL HepG2 Assay for human T-Cell-Factor with beta-catenin (TCF/b-cat) (AID 2282965); conditions: HepG2 TCF/beta-catenin cis-reporter transcription, actives raise or lower the signal
Procedure, shortened: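 HepG2, transient MRTU transfection, cis-element-driven reporters (endogenous TFs). 24 h compound exposure. Readout: reporter mRNA by RT-PCR + 6-FAM primer extension, HpaI digest, capillary electrophoresis. Gain/loss fit vs DMSO baseline.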

[16] = ATG_TAL_CIS: Attagene CIS-FACTORIAL HepG2 Assay for human TAL Basal Promoter (AID 2282966); conditions: HepG2 Attagene cis-factorial TAL promoter reporter; actives raise or lower the signal;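 note: background control endpoint measuring basal TAL promoter reporter mRNA not a specific factor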
Procedure, shortened: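 HepG2 cells were transiently transfected with promoter-driven multiplexed reporter units and dosed for 24 h. Reporter mRNA was measured by RT-PCR with capillary electrophoresis fluorescence; bidirectional fits used DMSO as baseline, serving as a background control.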

[17] = ATG_PBREM_CIS: Attagene CIS-FACTORIAL HepG2 Assay for human Phenobarbital-responsive Enhancer Module (PBREM) (AID 2282955); conditions: HepG2 PBREM cis-reporter, Attagene multiplexed transcription; actives raise or lower the signal
Procedure, shortened: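 Multiplexed cis-reporter readout in human hepatoma HepG2 cells; PBREM-regulated transcript quantified after 24 h exposure by fluorescent RT-PCR fragment analysis. Signal changes up or down fitted relative to DMSO.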

[18] = ATG_RORE_CIS: Attagene CIS-FACTORIAL HepG2 Assay for human RAR-related Orphan Receptor Element (RORE) (AID 2282959); conditions: HepG2 Attagene cis-factorial RORE reporter, mRNA; actives raise or lower the signal
Procedure, shortened: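 Transfect HepG2 with MRTUs; treat 24 h; extract RNA; RT with oligo(dT); PCR with reporter-specific primers; 6-FAM primer extension; HpaI digest 2 h at 37 C; capillary electrophoresis. Fit vs DMSO, bidirectional.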

[19] = ATG_TA_CIS: Attagene CIS-FACTORIAL HepG2 Assay for human TA Basal Promoter (AID 2282964); conditions: HepG2 Attagene CIS-factorial TA basal promoter reporter; actives raise or lower the signal
Procedure, shortened: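 HepG2 cells transiently transfected with multiple reporter units under cis promoter elements, reporting endogenous transcription factor activity; this endpoint tracks the TA basal promoter as background control. Reporter mRNA after 24 h dosing measured by RT-PCR/capillary electrophoresis; bidirectional fits versus DMSO.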

Measured: AC50

Chain of Transcription factor Sp1 (Homo sapiens) (P08047 whole entry, looked up): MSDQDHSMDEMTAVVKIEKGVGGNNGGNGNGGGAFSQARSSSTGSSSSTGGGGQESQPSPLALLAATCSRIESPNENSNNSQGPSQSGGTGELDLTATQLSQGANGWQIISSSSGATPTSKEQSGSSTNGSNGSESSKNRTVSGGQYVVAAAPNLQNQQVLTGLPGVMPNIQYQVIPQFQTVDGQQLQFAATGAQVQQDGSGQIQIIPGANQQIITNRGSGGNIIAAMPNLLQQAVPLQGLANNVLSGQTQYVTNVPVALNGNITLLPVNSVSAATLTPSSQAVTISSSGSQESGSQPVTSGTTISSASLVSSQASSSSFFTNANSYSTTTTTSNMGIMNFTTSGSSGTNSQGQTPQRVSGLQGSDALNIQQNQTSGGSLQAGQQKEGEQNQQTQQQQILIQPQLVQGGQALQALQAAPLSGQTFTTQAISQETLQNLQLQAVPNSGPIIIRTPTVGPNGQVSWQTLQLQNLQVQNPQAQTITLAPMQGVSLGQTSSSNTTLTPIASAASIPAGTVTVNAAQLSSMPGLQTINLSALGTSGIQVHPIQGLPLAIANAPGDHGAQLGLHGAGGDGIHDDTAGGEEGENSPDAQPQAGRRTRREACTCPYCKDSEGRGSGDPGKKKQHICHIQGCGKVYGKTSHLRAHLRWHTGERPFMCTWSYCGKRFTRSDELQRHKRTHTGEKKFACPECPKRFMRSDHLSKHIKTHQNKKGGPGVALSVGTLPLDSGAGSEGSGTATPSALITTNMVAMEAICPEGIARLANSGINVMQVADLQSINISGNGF
Chain of Heat shock factor protein 1 (Homo sapiens) (Q00613 whole entry, looked up): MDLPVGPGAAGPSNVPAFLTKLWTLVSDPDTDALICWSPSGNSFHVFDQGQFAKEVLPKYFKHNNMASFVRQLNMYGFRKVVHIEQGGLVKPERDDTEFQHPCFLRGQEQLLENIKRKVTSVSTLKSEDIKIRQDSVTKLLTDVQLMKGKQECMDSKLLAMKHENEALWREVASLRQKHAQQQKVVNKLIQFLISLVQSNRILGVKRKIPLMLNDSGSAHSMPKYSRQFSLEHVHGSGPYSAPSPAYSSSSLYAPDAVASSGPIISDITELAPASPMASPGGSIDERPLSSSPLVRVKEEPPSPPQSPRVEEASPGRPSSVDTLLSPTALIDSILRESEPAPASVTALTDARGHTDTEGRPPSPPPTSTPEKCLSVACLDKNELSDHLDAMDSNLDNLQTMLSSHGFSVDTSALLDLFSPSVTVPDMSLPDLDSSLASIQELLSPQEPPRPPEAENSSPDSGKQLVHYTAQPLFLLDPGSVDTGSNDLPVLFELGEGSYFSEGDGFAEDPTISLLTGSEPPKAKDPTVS
Chain of Signal transducer and activator of transcription 3 (Homo sapiens) (P40763 whole entry, looked up): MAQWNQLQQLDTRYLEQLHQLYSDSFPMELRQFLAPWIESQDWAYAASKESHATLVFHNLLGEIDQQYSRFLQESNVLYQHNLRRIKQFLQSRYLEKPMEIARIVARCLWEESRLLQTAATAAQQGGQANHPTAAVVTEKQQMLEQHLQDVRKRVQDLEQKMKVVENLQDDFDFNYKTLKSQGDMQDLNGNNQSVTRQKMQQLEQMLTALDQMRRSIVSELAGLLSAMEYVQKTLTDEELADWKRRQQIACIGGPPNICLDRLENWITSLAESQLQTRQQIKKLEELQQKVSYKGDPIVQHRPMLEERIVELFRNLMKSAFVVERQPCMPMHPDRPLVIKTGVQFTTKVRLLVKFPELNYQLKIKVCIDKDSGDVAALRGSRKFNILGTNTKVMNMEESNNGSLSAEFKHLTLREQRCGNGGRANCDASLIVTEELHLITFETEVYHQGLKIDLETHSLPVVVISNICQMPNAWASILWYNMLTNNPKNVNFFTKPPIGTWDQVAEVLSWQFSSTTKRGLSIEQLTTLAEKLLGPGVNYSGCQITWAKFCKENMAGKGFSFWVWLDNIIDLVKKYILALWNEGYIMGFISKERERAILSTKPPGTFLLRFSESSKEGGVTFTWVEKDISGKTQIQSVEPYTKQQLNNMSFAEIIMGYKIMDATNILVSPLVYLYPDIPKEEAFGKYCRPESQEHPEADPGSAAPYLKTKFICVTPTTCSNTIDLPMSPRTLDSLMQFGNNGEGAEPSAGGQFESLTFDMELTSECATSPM
Chain of Hypoxia-inducible factor 1-alpha (Homo sapiens) (Q16665 whole entry, looked up): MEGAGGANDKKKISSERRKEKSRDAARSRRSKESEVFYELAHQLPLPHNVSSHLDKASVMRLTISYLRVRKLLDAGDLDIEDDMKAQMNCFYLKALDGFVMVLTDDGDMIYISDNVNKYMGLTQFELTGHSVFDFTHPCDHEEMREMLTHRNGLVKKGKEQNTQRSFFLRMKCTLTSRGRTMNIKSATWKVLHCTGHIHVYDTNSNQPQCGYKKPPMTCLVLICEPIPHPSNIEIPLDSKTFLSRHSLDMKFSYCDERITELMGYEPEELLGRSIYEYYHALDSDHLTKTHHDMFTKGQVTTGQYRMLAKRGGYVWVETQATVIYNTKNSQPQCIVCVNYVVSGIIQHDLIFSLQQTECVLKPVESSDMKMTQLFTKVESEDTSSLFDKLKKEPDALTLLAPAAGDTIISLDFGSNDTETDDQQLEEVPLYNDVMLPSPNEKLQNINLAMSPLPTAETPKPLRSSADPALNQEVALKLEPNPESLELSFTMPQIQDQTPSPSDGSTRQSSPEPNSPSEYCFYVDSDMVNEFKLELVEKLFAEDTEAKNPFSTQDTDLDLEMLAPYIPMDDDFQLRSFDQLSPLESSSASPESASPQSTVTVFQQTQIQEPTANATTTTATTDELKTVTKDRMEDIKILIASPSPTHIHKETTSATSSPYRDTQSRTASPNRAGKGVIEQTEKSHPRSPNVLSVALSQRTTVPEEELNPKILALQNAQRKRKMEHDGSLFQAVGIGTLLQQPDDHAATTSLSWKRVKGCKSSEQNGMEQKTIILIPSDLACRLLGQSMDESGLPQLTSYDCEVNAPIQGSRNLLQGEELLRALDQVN
Chain of Hepatocyte nuclear factor 6 (Homo sapiens) (Q9UBC0 whole entry, looked up): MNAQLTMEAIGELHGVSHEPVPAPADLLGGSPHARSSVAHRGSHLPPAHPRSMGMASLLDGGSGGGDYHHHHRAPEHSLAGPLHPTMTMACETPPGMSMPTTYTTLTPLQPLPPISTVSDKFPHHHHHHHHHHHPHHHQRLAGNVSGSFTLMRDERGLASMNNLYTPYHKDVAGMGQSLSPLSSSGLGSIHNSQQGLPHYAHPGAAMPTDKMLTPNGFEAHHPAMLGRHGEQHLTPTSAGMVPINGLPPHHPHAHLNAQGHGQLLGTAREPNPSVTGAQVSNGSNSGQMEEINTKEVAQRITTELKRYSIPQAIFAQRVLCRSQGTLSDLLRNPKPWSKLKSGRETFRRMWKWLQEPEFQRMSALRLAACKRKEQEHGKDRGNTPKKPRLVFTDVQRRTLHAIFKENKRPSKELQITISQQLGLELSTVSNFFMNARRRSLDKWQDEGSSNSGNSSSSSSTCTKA
Chain of Paired box protein Pax-6 (Homo sapiens) (P26367 whole entry, looked up): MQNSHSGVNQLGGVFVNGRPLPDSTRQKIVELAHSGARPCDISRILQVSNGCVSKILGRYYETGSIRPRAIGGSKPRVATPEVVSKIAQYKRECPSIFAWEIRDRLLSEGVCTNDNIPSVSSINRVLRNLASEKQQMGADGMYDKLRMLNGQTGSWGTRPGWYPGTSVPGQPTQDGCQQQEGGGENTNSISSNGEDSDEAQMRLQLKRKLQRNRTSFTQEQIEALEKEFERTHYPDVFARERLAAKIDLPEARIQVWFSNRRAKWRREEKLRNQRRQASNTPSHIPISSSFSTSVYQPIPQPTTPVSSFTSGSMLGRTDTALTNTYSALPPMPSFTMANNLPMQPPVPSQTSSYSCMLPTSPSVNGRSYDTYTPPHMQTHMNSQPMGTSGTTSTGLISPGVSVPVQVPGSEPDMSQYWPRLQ

O=C(Oc1ccc(Br)cc1)N1CCN2CCC1CC2
active: [4] 34.6 µM | [9] 26 µM | [15] 43.3 µM
not listed: [17] | [18] | [19]
inactive: all other assays above

CC(C)(C)OOC(C)(C)CCC(C)(C)OOC(C)(C)C
active: [9] 8.34 µM | [12] 177 µM | [13] 38 µM
not listed: [10] | [19]
inactive: all other assays above

ClC1=C(Cl)[C@]2(Cl)[C@H]3[C@H]([C@@H]4C=C[C@H]3C4)[C@@]1(Cl)C2(Cl)Cl
active: [7] 33.4 µM | [9] 2.06 µM | [18] 25.2 µM
not listed: [19]
inactive: all other assays above

[Cl-].[Cl-].[Hg+2]
active: [4] 33.4 µM | [13] 51 µM
not listed: [10] | [17]
inactive: all other assays above

Cn1cc(-c2ccccc2)c(=O)c(-c2cccc(C(F)(F)F)c2)c1
active: [1] 61.1 µM | [9] 4.31 µM | [15] 100 µM
inactive: all other assays above

Clc1ccc(Cl)c(Cl)c1
active: [9] 58.4 µM
not listed: [6] | [19]
inactive: all other assays above

CCCCOC(=O)c1ccccc1C(=O)OCc1ccccc1
active: [9] 27.1 µM
not listed: [19]
inactive: all other assays above

Cc1ccc([N+](=O)[O-])cc1
inactive: all assays above

c1ccc(NNc2ccccc2)cc1
not listed: [10] | [17] | [19]
inactive: all other assays above

OCCCBr
not listed: [19]
inactive: all other assays above

CC(C)(C)OOC(=O)c1ccccc1
active: [7] 147 µM | [8] 149 µM | [9] 100 µM
inactive: all other assays above

O=C(N[C@H](c1ccccc1)[C@@H]1CN2CCC1CC2)c1c(Cl)ccc(C(F)(F)F)c1Cl
active: [4] 0.207 µM | [9] 0.458 µM | [13] 5.4 µM
inactive: all other assays above

CCCCCOC(=O)c1ccccc1C(=O)OCCCCC
active: [7] 151 µM | [9] 27.3 µM
not listed: [10] | [19]
inactive: all other assays above

Brc1ccc(Oc2ccccc2)cc1
active: [1] 100 µM | [12] 100 µM | [13] 149 µM
not listed: [17] | [19]
inactive: all other assays above
